Experimental data: PubChem BioAssay
This is one part of the list. Activity calls are given as the source filed them. Rule as the data show it, unless noted: active = inhibition above about 40%; inactive = the rest.

The molecules below were run against Sphingosine 1-phosphate receptor 4 (Homo sapiens) (UniProt O95977) (assay: blockers of human S1P4 signalling – cell-based, confirmation (AID 1524; in the data active = inhibition above about 30%)). Settings: S1P4-expressing cell line, antagonist mode, reporter read-out; at 4.98 µM; stronger effect = higher value.
Sphingosine 1-phosphate receptor 4 (Homo sapiens), sequence (O95977 whole entry, looked up): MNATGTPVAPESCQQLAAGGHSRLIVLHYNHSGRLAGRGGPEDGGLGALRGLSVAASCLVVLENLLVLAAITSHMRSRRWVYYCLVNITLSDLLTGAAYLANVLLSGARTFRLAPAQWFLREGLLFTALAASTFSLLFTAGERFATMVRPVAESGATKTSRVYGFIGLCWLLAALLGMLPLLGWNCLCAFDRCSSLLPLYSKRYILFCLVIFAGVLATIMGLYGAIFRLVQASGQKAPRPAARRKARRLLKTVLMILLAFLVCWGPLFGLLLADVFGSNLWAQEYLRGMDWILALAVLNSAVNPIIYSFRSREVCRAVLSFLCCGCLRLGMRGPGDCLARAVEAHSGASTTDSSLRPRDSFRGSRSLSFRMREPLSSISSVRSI

SMILES | inhibition
COc1ccc(-c2csc(NC3OC(=O)c4ccccc43)n2)cc1 (configuration not stated) | 19.3% (inactive)
CCOC(=O)/C=C/C(=O)OCC(=O)NC(c1ccccc1)c1ccccc1 | 63% (active)
CNc1ccc(SC#N)cc1 | 8.17% (inactive)
C=CS(=O)c1sc(Cl)c(N2CCOCC2)c1[N+](=O)[O-] (configuration not stated) | 102% (active)
C[C@@H](NC(=O)OC(C)(C)C)c1nnc(S(=O)(=O)Cc2ccccc2)o1 | 83.4% (active)
CCc1c(C)nc2cc(-c3cccs3)[nH]n2c1=O | 5.18% (inactive)
Nc1nonc1-c1nc2ccccc2n1Cc1ccc(F)cc1 | 35.7% (active)
O=C(CC(O)(C(F)(F)F)C(F)(F)F)Nc1ccc(Cl)c(Cl)c1 | 37.4% (active)
Cc1cc(C)nc(S/C=C/C(=O)c2ccccc2)n1 | 97.1% (active)
O=C(/C=C/c1ccc(Cl)cc1Cl)c1cccnc1 | 43.4% (active)
O=C(NC(Nc1nc2ccc([N+](=O)[O-])cc2s1)(C(F)(F)F)C(F)(F)F)c1ccccc1 | 64.5% (active)

These molecules were tested against Sphingosine 1-phosphate receptor 1 (Homo sapiens) (UniProt P21453) (assay: blockade of human S1P1 receptor – cell-based, counter-screen for S1P4 antagonist project (AID 1564;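 also: receptor stimulated with S1P near its EC80; 0% = agonist stimulated wells and 100% = vehicle only wells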)). Settings: cell-based S1P1 antagonist counterscreen, at 4.98 µM, stronger effect = higher value.
Sphingosine 1-phosphate receptor 1 (Homo sapiens), sequence (P21453 whole entry, looked up): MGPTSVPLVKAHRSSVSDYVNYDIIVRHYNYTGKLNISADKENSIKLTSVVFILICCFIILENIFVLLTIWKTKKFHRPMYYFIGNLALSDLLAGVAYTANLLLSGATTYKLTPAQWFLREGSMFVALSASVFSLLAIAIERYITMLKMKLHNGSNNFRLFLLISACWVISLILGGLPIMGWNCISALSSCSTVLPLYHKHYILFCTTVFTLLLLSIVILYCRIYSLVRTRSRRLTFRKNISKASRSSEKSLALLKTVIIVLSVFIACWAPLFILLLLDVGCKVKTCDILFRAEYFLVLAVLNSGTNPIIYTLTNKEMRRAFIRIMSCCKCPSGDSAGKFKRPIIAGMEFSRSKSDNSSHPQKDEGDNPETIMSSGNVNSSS

SMILES | inhibition
COc1ccc(-c2csc(NC3OC(=O)c4ccccc43)n2)cc1 (configuration not stated) | -6.85% (inactive)
CCOC(=O)/C=C/C(=O)OCC(=O)NC(c1ccccc1)c1ccccc1 | 23.2% (inactive)
CNc1ccc(SC#N)cc1 | -1.31% (inactive)
C=CS(=O)c1sc(Cl)c(N2CCOCC2)c1[N+](=O)[O-] (configuration not stated) | 12.4% (inactive)
C[C@@H](NC(=O)OC(C)(C)C)c1nnc(S(=O)(=O)Cc2ccccc2)o1 | 36.6% (inactive)
CCc1c(C)nc2cc(-c3cccs3)[nH]n2c1=O | 12.8% (inactive)
Nc1nonc1-c1nc2ccccc2n1Cc1ccc(F)cc1 | 33% (inactive)
O=C(CC(O)(C(F)(F)F)C(F)(F)F)Nc1ccc(Cl)c(Cl)c1 | 8.72% (inactive)
Cc1cc(C)nc(S/C=C/C(=O)c2ccccc2)n1 | 19.6% (inactive)
O=C(/C=C/c1ccc(Cl)cc1Cl)c1cccnc1 | 23.6% (inactive)
O=C(NC(Nc1nc2ccc([N+](=O)[O-])cc2s1)(C(F)(F)F)C(F)(F)F)c1ccccc1 | 26.4% (inactive)
